From PubChem BioAssay (NCI)
About 79,000 compounds went through this panel and 15% of them were active in at least one assay; those are over-represented in the sample as a whole. Cut-off read from the data, not from the text of the source: active = growth inhibition above about 70%; inactive = the rest.

What was measured:
[1] = NCI Yeast Anticancer Drug Screen. Data for the rad50 strain (AID 155);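 note: 0% = growth of vehicle-only cultures of the same strain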; conditions: S. cerevisiae rad50 strain growth inhibition, hits give high values; at 50.0 µM unless noted
How it was run: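 DNA repair mutant yeast, compound exposure, growth read-out; inhibition is taken relative to vehicle.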

[2] = NCI Yeast Anticancer Drug Screen. Data for the mec2-1 strain (AID 157); conditions: S. cerevisiae mec2-1 strain, hits give high values; at 50.0 µM unless noted
How it was run: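 Readout is yeast growth inhibition, normalised to vehicle-treated controls, in the mec2-1 strain exposed to compound.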

[3] = NCI Yeast Anticancer Drug Screen. Data for the sgs1 mgt1 strain (AID 161);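 note: 0% = growth of cultures given vehicle only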; conditions: S. cerevisiae sgs1 mgt1 strain, hits give high values; at 50.0 µM unless noted
How it was run: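 Percent growth inhibition was derived by comparing compound-exposed mutant yeast with vehicle-exposed cultures. The strain carries alterations in DNA damage repair.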

[4] = NCI Yeast Anticancer Drug Screen. Data for the cln2 rad14 strain (AID 165);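 note: 0% = growth equal to vehicle treated cultures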; conditions: S. cerevisiae cln2 rad14 strain, hits give high values; at 50.0 µM unless noted
How it was run: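 Relative to vehicle controls, growth inhibition of compound-treated cln2 rad14 yeast was recorded.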

[5] = NCI Yeast Anticancer Drug Screen. Data for the bub3 strain (AID 167); conditions: S. cerevisiae bub3 mutant strain, hits give high values; at 50.0 µM unless noted
How it was run: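 In this screen, a yeast mutant lacking normal mitotic checkpoint function is challenged with compound. Relative growth versus vehicle gives the inhibition value.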

[6] = NCI Yeast Anticancer Drug Screen. Data for the mlh1 rad18 strain (AID 175); conditions: S. cerevisiae mlh1 rad18 strain growth inhibition, hits give high values; at 50.0 µM unless noted
How it was run: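 Test agents were incubated with a yeast strain of defined genotype (DNA damage repair defect). Inhibition of growth was derived by comparison with vehicle-exposed cultures.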

Measured: growth inhibition

O=C(O)c1ccccc1S(=O)Cc1ccc(Br)cc1 (stereo not given)
inactive: [1] -10.6% | [2] -10.6% | [3] -23.1% | [4] -6.1% | [5] -0.3% | [6] 3.5%

CCC1CN2CCc3cc(OC)c(OC)cc3C2CC1=O (stereo not given)
inactive: [1] -11.3% | [2] -5.4% | [3] -8.65% | [4] -2.65% | [5] 1.15% | [6] -22.1%

CC(C)NS(=O)(=O)OCC(O)(CC(Cl)(Cl)Cl)c1ccccc1 (stereo not given)
inactive: [1] 23.8% | [2] 4.2% | [3] 16.9% | [4] 21.9% | [5] 11.7% | [6] 38.7%

CC(=O)NC(CCC(=O)O)C(=O)O (stereo not given)
inactive: [1] -0.55% | [2] -14.9% | [3] -7.15% | [4] -6.2% | [5] -20.1% | [6] -1.6%

CCCOC(CCC(=O)NC(C)(C)C)CC(=O)NC(C)(C)C (stereo not given)
inactive: [1] 5.85% | [2] 5.45% | [3] 6.9% | [4] 4.15% | [5] 0.55% | [6] -9.9%

O=C1C2(c3ccccc3)CCC1(c1ccccc1)C(c1ccccc1)=C2c1ccccc1
inactive: [1] 40.1% | [2] 26.9% | [3] 7.25% | [4] 23.9% | [5] 3.05% | [6] 37.5%

COc1ccccc1C(=O)Oc1ccc(OC(=O)c2ccccc2OC)c(C(C)=O)c1
inactive: [1] 16.6% | [2] -1.85% | [3] 0% | [4] 3.25% | [5] 20.2% | [6] 35.4%

CC(=O)C1=CC2(OC3CCC(O)(C(=O)CO)C(C)O3)C(=O)c3c(cc4cccc(O)c4c3O)CC2C(O)C1O (stereo not given)
inactive: [1] -6.2% | [2] -1.05% | [3] 2.9% | [4] -21.2% | [5] 20.8% | [6] 9.65%

CN(C)C(=S)/N=c1\ssc(=S)n1Cc1cccnc1
inactive: [1] -20.6% | [2] -14.4% | [3] 5.5% | [4] 22.9% | [5] -13.7% | [6] -62.8%

C=CSS/C(=C/N(C=O)Cc1cnc(C)nc1N)CCO
inactive: [1] -10.6% | [2] -33.5% | [3] -18.9% | [4] 1.85% | [5] -17.1% | [6] -10%

COC(=O)C(=O)C1CCCC(C)(c2ccccc2)C1 (stereo not given)
inactive: [1] -0.1% | [2] 2.05% | [3] -5.05% | [4] 0.2% | [5] 1.7% | [6] -4.7%

Cc1cc(O)c(C)c(C)c1O
inactive: [1] -4.1% | [2] -12.6% | [3] -6.95% | [4] -12.4% | [5] 4% | [6] 8.85%

O=C(O)c1ccc(C(=O)NCCCN(CCCCN(CCCNC(=O)c2ccc(C(=O)O)c(O)c2O)C(=O)c2ccc(C(=O)O)c(O)c2O)C(=O)c2ccc(C(=O)O)c(O)c2O)c(O)c1O
inactive: [1] 11.2% | [2] 16.1% | [3] 20.3% | [4] -31.3% | [5] 0.35% | [6] 24.9%

COc1ccc(C2c3cc(OC)c(OC)cc3C(Cc3ccc([N+](=O)[O-])cc3)C2c2ccc([N+](=O)[O-])cc2)cc1OC (stereo not given)
inactive: [1] 10.7% | [2] 19.8% | [3] -4.15% | [4] 16.1% | [5] 23.2% | [6] 6.55%

O=C1CC(c2ccccc2)n2c(nc3ccccc32)N1 (stereo not given)
inactive: [1] 5% | [2] 1.85% | [3] -18.1% | [4] -14.1% | [5] -15.4% | [6] -64.2%

CCCCCCCCCCCCCCCCCC(O)CCCCCCCCCCCCCCCCC
inactive: [1] -16.9% | [2] -8.45% | [3] -7.75% | [4] -47.2% | [5] 2.4% | [6] -8.25%

COc1cc(C(=O)NO)ccc1O
inactive: [1] -0.15% | [2] -12.6% | [3] -15.1% | [4] -1.95% | [5] -6% | [6] -1.4%

Cc1nc(Nc2nc3ccccc3[nH]2)[nH]c(=O)c1CCO
inactive: [1] 9.6% | [2] 5.4% | [3] -7.3% | [4] 21.9% | [5] 15.8% | [6] -6.45%

O=c1n(-c2ccccc2)c(=O)n2n1C1C3C4C5C3C2C5(F)C41 (stereo not given)
inactive: [1] -7.3% | [2] 8.45% | [3] 5.95% | [4] 13.7% | [5] 6.75% | [6] 12.3%

O=C1c2ccccc2C(=O)N1C/C=C/CO
inactive: [1] 11.5% | [2] 8.75% | [3] -1.45% | [4] 7.6% | [5] 0.95% | [6] 1.15%
